A short description of test [1]: NCI Yeast Anticancer Drug Screen. Data for the rad50 strain (AID 155).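 Also: 0% = growth of vehicle-only cultures of the same strain.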 As to conditions: S. cerevisiae rad50 strain growth inhibition; at 50.0 µM; active compounds read high. The gist of the method: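 Readout: growth inhibition relative to vehicle-treated cultures. Compound exposure was carried out in a genetically defined yeast strain deficient in DNA damage repair.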

Test [2] is described as follows: NCI Yeast Anticancer Drug Screen. Data for the mec2-1 strain (AID 157). As to conditions: S. cerevisiae mec2-1 strain, at 50.0 µM, active compounds read high. The gist of the method: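 Each compound was tested on mec2-1 yeast, a strain altered in DNA damage repair or cell cycle control. Growth inhibition is reported relative to vehicle.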
The nature of test [3]: NCI Yeast Anticancer Drug Screen. Data for the sgs1 mgt1 strain (AID 161).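 Also: 0% = growth of cultures given vehicle only.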 The following applies: S. cerevisiae sgs1 mgt1 strain, at 50.0 µM, active compounds read high. Summed up: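 Genetically altered yeast, compound exposure, growth inhibition relative to vehicle.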
Test [4] can be described thus: NCI Yeast Anticancer Drug Screen. Data for the cln2 rad14 strain (AID 165).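 Also: 0% = growth equal to vehicle treated cultures.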 As to conditions: S. cerevisiae cln2 rad14 strain, at 50.0 µM, active compounds read high. Summed up:
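Test compounds were added to cln2 rad14 yeast cultures; inhibition of growth was then determined by comparison with vehicle treatment.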

Test [5] can be described thus: NCI Yeast Anticancer Drug Screen. Data for the bub3 strain (AID 167). The following applies: S. cerevisiae bub3 mutant strain, at 50.0 µM, active compounds read high. The gist of the method: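 Readout: yeast growth inhibition, expressed relative to vehicle-only wells. The test organism is a mutant strain from a panel with lesions in DNA repair or checkpoint genes.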
A short description of test [6]: NCI Yeast Anticancer Drug Screen. Data for the mlh1 rad18 strain (AID 175). As to conditions: S. cerevisiae mlh1 rad18 strain growth inhibition; at 50.0 µM; active compounds read high. Summed up: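 Inhibition values reflect reduced growth of mutant yeast versus vehicle-treated controls following compound exposure; the mutations affect DNA damage repair.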

This is part of a sample that, as a whole, favours compounds with a hit. Of some 79,000 tested, about 15% had one in any assay. A number with no mark means an inactive call. Active and inactive are the calls of the source. Rule as the data show it: active = growth inhibition above about 70%; inactive = the rest.

Take `COc1ccc(NS(=O)(=O)c2ccc(NCc3c4ccccc4nc4cc(Cl)ccc34)cc2)nn1`: the growth inhibition is 20.2% in test [1]; 45% in test [2]; 9.65% in test [3]; -30.8% in test [4]; -8.3% in test [5]; 37.5% in test [6].

For the molecule `NC(N)=NCc1ccc2c(c1)OCO2`, the growth inhibition was -28.4% in test [1]; -2.95% in test [2]; -1% in test [3]; 10.1% in test [4]; -10.9% in test [5]; -34.1% in test [6].

Take `FC1(F)SC2CCCCCCCCCCC2C1(F)F` (centres undefined): the growth inhibition is -42.6% in test [1]; -15.3% in test [2]; -20.4% in test [3]; -18.7% in test [4]; 29.1% in test [5]; 2.05% in test [6].

For the molecule `CCOC(=O)C(C)c1nc2cc(F)c(F)cc2[nH]c1=O` (centres undefined), the growth inhibition in test [1] is -5.45%; in test [2], 26.5%; in test [3], 9%; in test [4] it was 2.6%; in test [5] it was 4.1%; in test [6] it was -19.4%.

`N#Cc1cnc(=S)n(-c2cc(C(F)(F)F)cc(C(F)(F)F)c2)c1N`: the growth inhibition in test [1] was 5.7%; in test [2], -10.9%; in test [3] it was 15.9%; in test [4], 11.7%; in test [5], 8.85%; in test [6], 11.5%.

With `O=Cc1ccnc2c(Cl)cccc12`, the growth inhibition is 16.4% in test [1]; 22.8% in test [2]; -1.1% in test [3]; 15.1% in test [4]; 6.3% in test [5].

For `CCCNC(=O)C1C(=O)C(=O)N(CCC)C1=O` (centres undefined), the growth inhibition in test [1] is 7.8%; in test [2] it was 4.45%; in test [3], 4.1%; in test [4] it was -4.5%; in test [5], -3.9%; in test [6], 4.05%.

As for `Cn1c2c(c3ccccc31)C(=O)CC2(C)C`, the growth inhibition is -5.6% in test [1]; -4.8% in test [2]; -2.35% in test [3]; -18.2% in test [4]; -30.6% in test [5]; 2.15% in test [6].

On to `C=COC(=O)C=C`, for which the growth inhibition was -3.1% in test [1]; 9.15% in test [2]; -3.2% in test [3]; -0.2% in test [4]; 13.9% in test [5]; -9.15% in test [6].

In the case of `CC(=O)OC[C@]1(C)CCCC2(C)C1CCC1C=C(C)[C@H]3CCC12C3` (some centres undefined), the growth inhibition was 2.05% in test [1]; -2.85% in test [2]; -17.8% in test [3]; -1.65% in test [4]; -3.1% in test [5]; 11.3% in test [6].

With `COC(=O)c1cc(CN(C)C)c(O)c(CN(C)C)c1`, the growth inhibition was -20.3% in test [1]; -10.8% in test [2]; -34% in test [3]; -3.7% in test [4]; 2% in test [5]; -29% in test [6].

Turning to `O=C(Nc1ccc(Cl)c(Cl)c1)C1C(=O)N(c2ccc(Cl)c(Cl)c2)C(=O)/C1=N\O` (centres undefined), the growth inhibition in test [1] is 24.4%; in test [2], -4.3%; in test [3], 11.2%; in test [4], 16.9%; in test [5] it was -3.3%; in test [6], 22.8%.

In the case of `COC(=O)C(C(C)C(C)[N+](=O)[O-])=P(c1ccccc1)(c1ccccc1)c1ccccc1` (centres undefined), the growth inhibition is 41.7% in test [1]; 3.4% in test [2]; 29.5% in test [3]; 11.2% in test [4]; -4.95% in test [5]; 10.8% in test [6].

`Cc1nc2sc(CCl)nn2c(=O)c1Cl`: the growth inhibition was 16.1% in test [1]; 34% in test [2]; 14.6% in test [3]; 17.9% in test [4]; 21.2% in test [5]; 10.8% in test [6].

For `O=C1C2ON3c4ccccc4C(=O)C3(c3ccccc3)C2C(=O)N1c1ccccc1` (centres undefined), the growth inhibition in test [1] was -40.9%; in test [2] it was -31.3%; in test [3], -63%; in test [4], -14.3%; in test [5], -37%; in test [6] it was -49%.

In the case of `COc1ccc(CN2CCCN(Cc3ccc(OC)cc3)C2c2ccc([N+](=O)[O-])cc2)cc1`, the growth inhibition was -0.3% in test [1]; 14.8% in test [2]; 12.8% in test [3]; -18.7% in test [4]; 32.9% in test [5]; -16.6% in test [6].

For the molecule `CC(C)(C)OC(=O)N(CCCCNC(=O)C(F)(F)F)CCCNC(=O)C(F)(F)F`, the growth inhibition was -26.4% in test [1]; -30.3% in test [2]; -26% in test [3]; 11.6% in test [4]; -29.8% in test [5]; -86% in test [6].

For the molecule `CCC1=CC(C=O)N(C(C)=O)c2ccccc21` (centres undefined), the growth inhibition in test [1] was -2.85%; in test [2] it was 7.8%; in test [3], 7.2%; in test [4], 2.1%; in test [5] it was 1.95%; in test [6], -2.5%.

With `CC1(C)/C(=C\C(=O)O)C2CCC1C2` (centres undefined), the growth inhibition in test [1] was 11.4%; in test [2], 8.3%; in test [3] it was 7.5%; in test [4], -10.8%; in test [5], -9.1%; in test [6], 8.75%.

As for `N/N=C(\c1ccccc1)C(Nc1ccccc1)c1ccccc1` (centres undefined), the growth inhibition in test [1] is 11.2%; in test [2], -3.95%; in test [3], -2.05%; in test [4] it was -29%; in test [5], -5.15%; in test [6] it was 7.9%.

For `COC(=O)C(=O)OC`, the growth inhibition in test [1] is 27.1%; in test [2], -10%; in test [3] it was -11.3%; in test [4], -39%; in test [5], 1.15%; in test [6] it was -3.35%.

With `CC/C(=N\N=C(/CC)c1cccs1)c1cccs1`, the growth inhibition in test [1] is 25.5%; in test [2] it was -6.4%; in test [3], -10.7%; in test [4], 3.35%; in test [5] it was 13.1%; in test [6], -3.75%.

In the case of `S=c1o[nH]c(-c2ccccc2)c1C=Nc1ccccc1`, the growth inhibition is -5.45% in test [1]; 17.5% in test [2]; 13.9% in test [3]; 26.6% in test [4]; 5.35% in test [5]; 6.15% in test [6].

With `CCN=C(c1ccccc1)N(O)c1ccccc1`, the growth inhibition was -10.7% in test [1]; 9.2% in test [2]; -3.15% in test [3]; 6.35% in test [4]; 7.7% in test [5]; -14.1% in test [6].

`C1=Cc2c3c(c4c(c2C1)C=CC4)C=CC3`: the growth inhibition in test [1] was -1.95%; in test [2], -8.1%; in test [3] it was -1.2%; in test [4], -2.3%; in test [5], -1.15%; in test [6], 6.3%.

On to `Brc1cc2c(cc1C=NC1CCCCC1)OCO2`, for which the growth inhibition is 25.6% in test [1]; 22.8% in test [2]; -4.05% in test [3]; 6.8% in test [4]; 18.8% in test [5]; 43.7% in test [6].

Turning to `CC([N+](=O)[O-])S(=O)(=O)c1ccccc1` (centres undefined), the growth inhibition in test [1] is 3.55%; in test [2], -20.1%; in test [3] it was -10.4%; in test [4], -7.45%; in test [5], -2.95%; in test [6], 5.5%.

On to `CN(/N=C/c1cccc2cccnc12)c1ccccc1`, for which the growth inhibition is 8.9% in test [1]; 6.3% in test [2]; -0.45% in test [3]; 29.4% in test [4]; 14.6% in test [5]; 16.7% in test [6].

As for `C(=C\c1ccccc1)/Cn1nc(-c2ccccc2)nc1-c1cnccn1`, the growth inhibition in test [1] is -33.1%; in test [2] it was -24%; in test [3] it was -47%; in test [4], 10.2%; in test [5], -39.4%; in test [6], -29.1%.

On to `CC(=O)OCC1OC(n2ccc(=O)[nH]c2=O)C(NC(=O)C(F)(F)F)C(OC(C)=O)C1OC(C)=O` (centres undefined), for which the growth inhibition in test [1] is 2.4%; in test [2] it was -5.4%; in test [3], -11.2%; in test [4] it was -11.2%; in test [5], -2.05%; in test [6] it was -11.7%.

On to `COc1cc(C)ccc1C(=O)C[n+]1ccc2ccccc2c1`, for which the growth inhibition was -41.3% in test [1]; -1.35% in test [2]; -25.9% in test [3]; -56.1% in test [4]; -1.55% in test [5]; -2.5% in test [6].

With `O=C1OC2(OC2c2ccccc2)c2ccccc21` (centres undefined), the growth inhibition in test [1] is 0.25%; in test [2], -8.95%; in test [3] it was -37.2%; in test [4], -15.2%; in test [5], -29.8%; in test [6] it was -22.1%.

As for `Cc1ccc(/C=C(/C#N)C(N)=O)cc1`, the growth inhibition was 11.2% in test [1]; 0.05% in test [2]; 21.4% in test [3]; 17.6% in test [4]; 12.5% in test [5]; 29.9% in test [6].

As to `Cc1nc(N)[nH]c(=O)c1CCCN=Cc1ccc([N+](=O)[O-])cc1`, the growth inhibition in test [1] was 4.3%; in test [2] it was 6%; in test [3] it was 14.4%; in test [4], 7.7%; in test [5], 31.6%; in test [6], 29.9%.

In the case of `[O-][n+]1c(CN2CCCCC2)nc2cccc3c2c1-c1ccccc1-3`, the growth inhibition was 33.4% in test [1]; 12.3% in test [2]; -3.5% in test [3]; -8.55% in test [4]; 20.6% in test [5]; 13.1% in test [6].

Take `CC(C)(C)C1CC[C@H]2c3c([nH]c4ccc(Br)cc34)[C@H]3C(=O)N(c4ccccc4)C(=O)[C@H]3[C@H]2C1` (some centres undefined): the growth inhibition in test [1] was 18.4%; in test [2], -2.7%; in test [3], 27.2%; in test [4], 29.4%; in test [5] it was -0.15%; in test [6], 12.6%.

Take `CC1OS(=O)(=O)CS(=O)(=O)OC1C` (centres undefined): the growth inhibition in test [1] is -50.1%; in test [2], -24.9%; in test [3] it was -12.8%; in test [4], -61.4%; in test [5], 4.8%; in test [6] it was -6.15%.

Consider `Cc1cccc(C)c1NC(=O)N1CCN(C)CC1`, for which the growth inhibition in test [1] is 1.9%; in test [2] it was 14.3%; in test [3] it was -3.3%; in test [4] it was -75.8%; in test [5], -9.45%; in test [6], -18.6%.

As for `O=C(N[C@@H](CCl)[C@H](Cl)c1ccc([N+](=O)[O-])cc1)c1ccc([N+](=O)[O-])o1`, the growth inhibition in test [1] is 85.3% (active); in test [2], 76.2% (active); in test [3] it was 93.3% (active); in test [4] it was 83.7% (active); in test [5], 87.3% (active); in test [6], 92.8% (active).

`CC(C(O)C(F)(F)F)[N+](=O)[O-]` (centres undefined): the growth inhibition in test [1] was -1.7%; in test [2], -4.5%; in test [3] it was 8.65%; in test [4], -5.2%; in test [5] it was -2.05%; in test [6] it was 17.2%.

(Values after PubChem BioAssay (NCI).)
